Data: the supplement of paper PMC3334620
In all, about 33,000 sequences were measured (“E-score (-0.5 to 0.5)”: median about -0.012, highest 2% from about 0.29 on). Many of the other results were omitted from the sample, so the highest values are more common in it than they were.

The sequences below were run against T1, Ybr033w (UniProt P38073) (assay: PBM E-score (8-mer binding enrichment) (E-score (-0.5 to 0.5)); higher = stronger / more preferred TF binding). Settings: protein concentration: 200 nM; construct: GST-full length.
T1 sequence: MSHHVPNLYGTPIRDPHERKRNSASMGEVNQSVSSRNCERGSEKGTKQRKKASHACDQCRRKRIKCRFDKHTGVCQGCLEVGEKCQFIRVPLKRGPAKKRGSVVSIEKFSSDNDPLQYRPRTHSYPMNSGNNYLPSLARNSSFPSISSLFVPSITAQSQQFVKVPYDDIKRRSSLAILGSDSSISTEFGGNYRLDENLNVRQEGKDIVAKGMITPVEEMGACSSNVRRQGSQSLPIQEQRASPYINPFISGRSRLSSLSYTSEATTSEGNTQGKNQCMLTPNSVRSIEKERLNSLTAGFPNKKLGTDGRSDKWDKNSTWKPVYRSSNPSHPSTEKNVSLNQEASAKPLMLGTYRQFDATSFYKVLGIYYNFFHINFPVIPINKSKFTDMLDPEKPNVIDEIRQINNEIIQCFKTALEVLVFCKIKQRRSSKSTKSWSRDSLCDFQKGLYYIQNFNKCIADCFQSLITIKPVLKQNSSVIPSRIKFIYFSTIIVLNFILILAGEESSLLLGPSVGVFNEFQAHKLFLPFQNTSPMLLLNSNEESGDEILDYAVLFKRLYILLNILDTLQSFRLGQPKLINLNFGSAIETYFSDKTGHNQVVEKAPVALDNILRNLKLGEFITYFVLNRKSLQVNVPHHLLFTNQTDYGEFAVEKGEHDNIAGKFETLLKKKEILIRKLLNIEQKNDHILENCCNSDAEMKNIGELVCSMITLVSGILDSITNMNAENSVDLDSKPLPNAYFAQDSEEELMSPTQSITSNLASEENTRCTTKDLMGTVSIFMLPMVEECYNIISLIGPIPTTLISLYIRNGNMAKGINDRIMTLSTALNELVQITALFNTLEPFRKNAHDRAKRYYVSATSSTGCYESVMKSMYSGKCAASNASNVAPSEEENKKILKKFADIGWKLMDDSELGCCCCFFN
Method in brief: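 Yeast transcription factors, full-length or as DNA-binding domains, were expressed with a GST tag using PURExpress in vitro transcription/translation. At about 100-200 nM they were applied to universal all-10-mer Agilent arrays, double-stranded by primer extension on fresh or once-stripped slides. Fluorescent anti-GST detected bound protein, and masliner normalised the scans. E-scores for ungapped eight-base words, pooled with reverse complements, came from the Universal PBM Analysis Suite.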

Sequence | PBM E-score
GCGAACAA | 0.183
ATTTACAG | 0.149
ATGGAAAA | 0.32
CTATTTAA | 0.022
ATACAAAC | 0.306
GGGTGAGA | -0.224
ATCTTGAA | 0.187
GTTGGCGA | -0.0105
CGCGATCA | 0.0933
CTCCGTTC | -0.0235
CCTATTTC | 0.124
ACCTGGGC | -0.362
CGGCCATA | -0.17
AGTGGCTG | -0.145
ATTGTAGA | 0.295
AACACTCA | 0.13
AAATTTGT | 0.303
GTATAAAA | 0.289
CGATATTA | 0.336
GCTAATTA | 0.175
GTGTTCCA | -0.0466
AATCGAAG | 0.108
ATAACGAA | 0.229
CTTATTAA | 0.17
CCTATTCG | -0.149

Sequence | PBM E-score
CAAGAACC | 0.137
CAATATAA | 0.284
TCATTAAA | 0.319
AAAATAAC | 0.189
ATTACAAA | 0.318
ACTACTAT | 0.328
ATTGCCAA | -0.00029
GGATCAAC | 0.369
CAAGTCTC | -0.0267
GGGAAGAA | 0.256
GTGATTTA | 0.295
AACTCTCT | 0.0664
TAGCAATA | 0.16
GTGTTTGA | 0.191
TCTGGGAA | -0.0142
ACTGCACC | -0.018
AAACTAGG | 0.0193
CTAGTAAA | 0.242
TATTTTAA | 0.26
CGGTGAGC | -0.26
CGCTCTGC | -0.0367
ATTTACAA | 0.31
CAATACTA | 0.143
AGATTAAA | 0.295
AATATCAT | 0.294

Sequence | PBM E-score
AAGGTTTG | 0.227
TCTATTCA | 0.167
TGGGAACA | 0.111
ATGTTCCA | 0.332
AGGATCAG | -0.166
GAGCGCAA | -0.0711
CTCCACGA | -0.0474
GCGATACC | -0.236
AATAGTCC | -0.0436
AACAAGGA | 0.12
AGGACAAC | 0.0906
ATTAGTTA | 0.344
TATCACCA | 0.0892
CAAAATAC | 0.217
CCGTCGAG | 0.102
GCTATTAA | 0.201
ATCGTTCC | -0.196
AAGTGAAT | 0.239
AGAAACCC | 0.0994
TCCAGACA | -0.127
AAGGCCTC | -0.21
CCAAGCGA | -0.0712
TAAATAAA | 0.301
CTGGAAAG | -0.189
TCGGAACA | 0.387

Sequence | PBM E-score
ATGAAGAG | 0.0478
GAGAGTCA | -0.0369
AATTTTCC | 0.468
CGGGGCGA | -0.145
TAATGGAA | 0.184
GATAAGTA | 0.205
CATATTTA | 0.28
GACATTCA | 0.0222
CTTTTATC | 0.232
ATTACTGA | 0.169
AATAATGA | 0.247
AATATTGT | 0.298
ATAGCGCA | 0.0412
GACACACC | -0.0728
CAGTAATG | 0.282
ACTTTGGA | 0.156
GTCTATTA | -0.0198
AAAATACT | 0.301
CTTGTAGA | -0.145
AGAACGTA | 0.0159
ATAATCAT | 0.292
CAATTATG | 0.08
GTGCGACA | -0.235
GATATTCC | 0.417
TAAATATA | 0.353

Sequence | PBM E-score
ACATATTG | 0.193
CCGCTGCC | -0.418
AGTAGCTG | 0.0396
TAGATTAA | 0.312
CTAATATC | 0.196
AATCGGGG | -0.125
TATATTGA | 0.275
AAACTGGA | 0.0838
AGTTATTA | 0.173
CTGGAAGA | 0.189
CGATTAAA | 0.174
ACCACCGC | -0.197
AATTCTGC | 0.0888
CAACATCC | -0.07
CGGGGGAG | -0.329
ACCTGCGG | -0.146
TGGATAAA | 0.391
CACAGAGC | -0.121
TATGTCAA | 0.318
CAAGGTCG | -0.0398
AGGTAGTC | -0.165
AGACAAAT | 0.129
CATTACTC | 0.11
CCTAATAA | -0.0059
AAAGTTCC | 0.132

Sequence | PBM E-score
AAATTGAA | 0.127
ACCAGGTA | -0.225
GCGGGGAC | -0.22
CCATTAGA | -0.14
AGCACTCC | -0.0492
ATCGAATC | 0.0745
ATTTTATA | 0.309
CAGTCACG | -0.248
CGCACTAA | 0.0977
GAATCCGA | -0.108
CGCTCATC | -0.0261
CCCAAGAG | -0.146
AAAGATAG | -0.0366
CCTAAAAG | -0.226
ATAATTTG | 0.35
AATGTAAT | 0.272
AGGATGCA | -0.0489
AGGTCAGC | 0.0524
GGTGAGAC | 0.0001
ACATGACC | -0.186
ATAATACA | 0.305
ACACACAT | 0.117
AGTAGATC | 0.164
AATTTCCT | 0.273
ATTAAGTG | 0.167

Sequence | PBM E-score
AGTTGTTA | 0.174
GAATAACA | 0.367
AAAATTAA | 0.308
ATAACAAT | 0.165
TGAATAAA | 0.195
CTGGAAAA | 0.377
ATAAAAAT | 0.193
AGCGTCCA | -0.13
ATCTACCC | 0.0482
CAATATTC | 0.219
ACAATTAG | 0.0047
TTAAGGAA | 0.218
CAATTATA | 0.28
CAAATTTA | 0.237
AAGATATA | 0.323
AAGTCTTA | -0.00514
GATAATTA | 0.361
AAAAGTTC | 0.373
AATAGTGC | 0.123
AAGTAATT | 0.331
TGTGGAAA | 0.291
ATAAACAT | 0.289
